Data: PubChem BioAssay (NCATS)
Records with an inconclusive call do not appear. Where a call stands in place of a potency, no number is given. Activity calls are given as the source filed them. Calls follow the shape of the dose curve; as a rule, active = well fitted cell-killing curve with a large enough effect; inconclusive = small, poorly fitted or top-dose-only effect; inactive = no such curve, though single readings can be large or run the other way.

Experiment: qHTS of pediatric cancer cell lines to identify multiple opportunities for drug repurposing: Confirmatory screen for DAOY cells (AID 1347114); also: nearly all actives have a fitted effect of over 65% in size
Conditions: DAOY medulloblastoma cells viability, cytotoxicity qHTS; series mostly up to 45.9 µM
Text: Drug repurposing or repositioning has been offered as a strategy for drug development in oncology programs. This approach has special potential for childhood cancers and other rare or orphan diseases, where the expected return on new drug development has been a disincentive to pharmaceuticals.
In this project we exploit the poly-pharmacology of drugs to discover new indications via phenotypic screening of a panel of 19 well-characterized cell lines derived from solid tumors seen in children and adolescents. The goal is to identify approved drugs with previously unrecognized anticancer properties that has the potential to reveal new mechanisms and biological processes involved in carcinogenesis or drug resistance. We employed a titration-based paradigm (quantitative high-throughput screening or qHTS), where all compounds were tested at multiple concentrations for their effect on cell viability. Concentration-response curves (CRCs) were derived directly from the primary screen, and both potency and efficacy values were used to identify compounds with robust bioactivity profiles. We screened the NIH Chemical Genomics Center (NCGC) Pharmaceutical Collection (NPC) and Mechanism Interrogation Plate (MIPE) small molecule collections of approved and investigational compounds against these cell lines; and measured metabolically active cells after 48 hours of compound treatment as a proxy for cell viability.
Assay Submitter: Nathalia J. Martinez, National Center for Advancing Translational Sciences, National Institutes of Health, Rockville, MD, USA; email: natalia.martinez@nih.gov
[1] Shen, M et al. Quantitative high-throughput phenotypic screening of pediatric cancer cell lines identifies multiple opportunities for drug repurposing. Oncotarget 2017 Dec 19;9(4):4758-4772. PMID 29435139.
The cells were obtained from University of North Carolina (UNC), Pediatric Preclinical Testing Program (PPT), and Coriell Institute (CI).
qHTS cell viability assay:
Cells were assayed in growth media at a density of 500-1,000 cells/well. Five microliters of cells were dispensed into 1,536-well, white, solid-bottom, TC-treated plates (Greiner Bio One) using a multidrop dispenser and incubated at 37 degrees C, 5% CO2, under a humidified atmosphere for 5 hours. Twenty-three nanoliters of compounds and controls (neutral control DMSO or positive control bortezomib at final concentration of 2.3 µM) were subsequently transferred by Kalypsys pintool. For primary screens, the MIPE collection was tested at 11-point dilutions (final concentrations range from 0.78 nM to 46 µM) and the NPC collection at 8-point dilutions (final concentrations range from 0.59 nM to 46 µM). Compounds tested in follow-up screens were assayed at 11-point dilutions. Cells were incubated for 48 hours, followed by addition of 3 uL of CellTiter-Glo (Promega). After a 15 min incubation at room temperature, samples were analyzed for luminescence intensity using a ViewLux High-throughput CCD imager equipped with clear filters.
Potency is read from the fitted curve at half-maximal effect.

Structure (SMILES)	Potency
CCN(CC)CC(=O)OCC(=O)[C@@]1(O)CC[C@H]2[C@@H]3CCC4=CC(=O)CC[C@]4(C)[C@H]3[C@@H](O)C[C@@]21C	inactive
C[C@H]1C[C@@H]2[C@H]([C@@H](O)C[C@@]3(C)[C@H]2CC[C@]3(O)C(=O)CO)[C@@]2(C)C=CC(=O)C=C12	inactive
CC(=O)OCC(=O)[C@@]1(O)[C@H](OC(C)=O)C[C@H]2[C@@H]3CCC4=CC(=O)C=C[C@]4(C)[C@@]3(F)[C@@H](O)C[C@@]21C	inactive
CCCCC(=O)OCC(=O)[C@H]1[C@H](C)C[C@H]2[C@@H]3C[C@H](F)C4=CC(=O)C=C[C@]4(C)[C@@]3(F)[C@@H](O)C[C@@]21C	inactive
CCC(=O)O[C@]1(C(=O)COC)[C@@H](C)C[C@H]2[C@@H]3CCC4=CC(=O)C=C[C@]4(C)C3(F)[C@@H](O)C[C@@]21C (some centres undefined)	inactive
Cc1cc(OCCOCC[N+](C)(C)Cc2ccccc2)ccc1C(C)(C)CC(C)(C)C	11.7 µM (active)
COc1cc(/C=C/C(N)=O)cc(OC)c1OC	inactive
CCc1cc2cc(OC)c(OC)cc2c(Cc2ccccc2)n1	inactive
C[C@]12CCC(=O)C=C1CC[C@@H]1[C@@H]2[C@@H](O)C[C@@]2(C)[C@H]1CC[C@]2(O)C(=O)COC(=O)CCC(=O)O	inactive
CN(C)CCN(Cc1ccsc1)c1ccccn1	inactive
N=C(N)c1ccc(OCCCOc2ccc(C(=N)N)cc2)cc1	18.5 µM (active)
CCOC(=O)O[C@]1(C(=O)OCCl)CC[C@H]2[C@@H]3CCC4=CC(=O)C=C[C@]4(C)[C@H]3[C@@H](O)C[C@@]21C	inactive
CCCCC(CC)CNC(=O)CC(C)OC(=O)CCC(=O)O (centres undefined)	inactive
C[C@H]1C[C@H]2[C@@H]3CCC4=CC(=O)C=C[C@]4(C)[C@H]3C(=O)C[C@]2(C)[C@@]1(O)C(=O)CO	inactive
CCC1=C[C@@H]2CN(C1)Cc1c([nH]c3ccccc13)[C@@](C(=O)OC)(c1cc3c(cc1OC)N(C)[C@H]1[C@@](O)(C(=O)OC)[C@H](OC(C)=O)[C@]4(CC)C=CCN5CC[C@]31[C@@H]54)C2	0.0329 µM (active)
CC(=O)OCC(=O)[C@@]1(O)CCC2C3CCC4=CC(=O)CC[C@]4(C)C3[C@@H](O)C[C@@]21C (some centres undefined)	inactive
Nc1ccc2cc3ccc(N)cc3nc2c1	9.27 µM (active)
CO[C@@H]1[C@@H](OC)[C@H](C)[C@@](O)(CC(=O)O)O[C@H]1[C@H](C)[C@H]1O[C@@]2(CC[C@@](C)([C@H]3CC[C@@](C)([C@@H]4O[C@@H]([C@H]5O[C@](C)(O)[C@H](C)C[C@@H]5C)C[C@@H]4OC4C[C@H](OC)[C@@H](OC)[C@H](C)O4)O3)O2)C[C@H](O)[C@H]1C (some centres undefined)	1.85 µM (active)
CC(C)=CCC/C(C)=C/CC/C(C)=C/C(=O)OCC(=O)[C@@]1(O)CC[C@H]2[C@@H]3CCC4=CC(=O)C=C[C@]4(C)[C@H]3[C@@H](O)C[C@@]21C	20.8 µM (active)
